Screens deposited in PubChem by National Center for Advancing Translational Sciences (NCATS).
FLuc modulator – firefly luciferase modulation, counter-screen for miR-21 project. Potency, µM (highest dose often 57.5 µM), for the others: at the highest dose activity change, negative = inhibition, usual class: inhibitors. purified FLuc, Km substrates, luminescence inhibition. 360,000 tested, 6.9% active;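 note: plate controls were vehicle for no effect and reference inhibitor for full effect; nearly all actives have a fitted effect of over 55% in size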
Target sequence (P08659 whole entry, looked up): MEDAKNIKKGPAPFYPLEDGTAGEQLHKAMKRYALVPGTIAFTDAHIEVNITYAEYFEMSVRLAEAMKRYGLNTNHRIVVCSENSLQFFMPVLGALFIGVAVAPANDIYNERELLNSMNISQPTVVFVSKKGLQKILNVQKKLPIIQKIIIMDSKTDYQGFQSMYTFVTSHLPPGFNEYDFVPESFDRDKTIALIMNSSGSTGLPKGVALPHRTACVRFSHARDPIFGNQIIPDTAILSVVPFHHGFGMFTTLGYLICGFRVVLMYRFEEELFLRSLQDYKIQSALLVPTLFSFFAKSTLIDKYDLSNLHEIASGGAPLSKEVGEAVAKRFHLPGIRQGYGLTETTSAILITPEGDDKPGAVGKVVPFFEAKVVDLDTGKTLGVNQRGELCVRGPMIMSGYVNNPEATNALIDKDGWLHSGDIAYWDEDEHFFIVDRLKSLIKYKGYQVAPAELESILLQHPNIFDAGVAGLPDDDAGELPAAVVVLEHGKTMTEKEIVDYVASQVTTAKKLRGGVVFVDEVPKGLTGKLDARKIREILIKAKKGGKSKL
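Purified P. pyralis luciferase (10nM final) with 10uM D-luciferin and 10uM ATP (Km levels) in 50mM Tris acetate pH 7.5, 10mM Mg acetate, 0.01% Tween-20, 0.05% BSA; qHTS 6-point titration, ~60 µM downward; luminescence read.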
SMN2 splice up – enhancers of SMN2 splice variant expression | HEK293 SMN2-luciferase splicing reporter, luminescence, 30-36 h | Potency, µM (highest dose often 46.1 µM), without a hit: at the top dose activity change, positive = activation, hits mostly activators | 210,000 tested, 2.8% active | AID 1458; note: % of control where 0% means no effect; nearly all actives have a fitted effect of over 55% in size
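HEK293 cells carry an SMN2 […]–luciferase reporter in which exon 7 inclusion puts luciferase in frame. Cells were plated 10-12 h before compound addition, then incubated 30-36 h at 37C. ONE-Glo luminescence was read; sodium butyrate at 4.5 mM final served as control.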
Rab9 promoter act – Rab9 promoter activation | Potency, µM (series often up to 9.22 µM), inactives show top-dose activation, negative = inhibition, usual class: activators | 320,000 tested, 2.8% active | Huh7 Rab9 promoter-luciferase reporter, luminescence, 24 h; note: % of control where 0% means no effect; nearly all actives have a fitted effect of over 60% in size
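Luminescence read-out: Huh7 cells stably expressing Rab9-luciferase, treated 24 h with compound at 37 °C, then lysed with luciferase reagent for 10 min at ambient before reading.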
NPC1 promoter act – activators of NPC1 promoter. Potency, µM (top dose mostly 9.22 µM), without a hit: top-dose activation, most hits filed as activators. Huh7 NPC1 promoter luciferase reporter, 24 h. 320,000 tested, 2.4% active. AID 485313; note: % of control where 0% means no effect; nearly all actives have a fitted effect of over 60% in size
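Cells: Huh7 expressing luciferase under the NPC1 promoter, 1500/well. Seeded 2 h, compound added, incubated 24 h at 37 °C. Luciferase reagent, 10 min ambient, then luminescence.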
Luc counter – Kinase-Glo luciferase inhibition (counter-screen) | Potency, µM (doses to about 38.3 µM), for inactives: at the top dose activity change, negative = inhibition, most hits filed as inhibitors | AID 1379 | 200,000 tested, 0.28% active | Q27757 | Kinase-Glo luciferase, ATP luminescence, 8 min; note: % is set by controls: 0 for no effect and ±100 for the full control effect; nearly all actives have a fitted effect of over 60% in size
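Compounds were added to a substrate mix at pH 7.2 (50 mM imidazole, 10 uM ATP, within the enzyme's linear range), followed by Kinase-Glo detection reagent; luminescence was measured after 8 minutes at ambient temperature.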
An asterisk follows results filed as active; u = inconclusive; x = no result shown; [ ] = another dose, or the depositor's remark. Compounds with a hit are over-represented: about 7.3% of the library has one in this group of screens. Calls come from the whole dose curve; as a rule, active = well fitted curve in the direction sought with a large enough effect; inconclusive = small, poorly fitted or top-dose-only effect, or another doubt; inactive = no such curve, though single readings can be large; an effect the other way counts as inactive or inconclusive. Potency is the fitted concentration of half-maximal effect.

SMILES	FLuc modulator	SMN2 splice up	Rab9 promoter act	NPC1 promoter act	Luc counter
CC(C)Oc1ccc(-c2cc(C(=O)NCCN3CCOCC3)c3ccccc3n2)cc1	1.5µM*	29%	25%	u	-6%
CC(/C=C/C(=O)NO)=C\[C@@H](C)C(=O)c1ccc(N(C)C)cc1	x	1.4µM*	x	x	1%[39.9 µM]
Cc1ccc(NC(=O)c2snc3c(=O)[nH]cnc23)cc1C	-18%	-10%	-5%	0%	4%
CCOc1ccc(-c2cc(-c3nc(-c4ccc(OC)c(OC)c4)no3)[nH]n2)cc1	19µM*	x	x	x	x
Cc1ccc(S(=O)(=O)Nc2cccc(-c3ccc(N4CCCCC4)nn3)c2)s1	1.1µM*	x	x	x	x
O=C(N=Nc1c(O)[nH]c2ccccc12)c1cc(NS(=O)(=O)c2cccs2)cc(NS(=O)(=O)c2cccs2)c1	1%	-2%	-2%	-3%	-4%
Cc1ccc(-c2nn3c(C)nnc3c3ccccc23)cc1S(=O)(=O)NCc1ccco1	17%	13µM*	14%	0%	3%
O=C(Nc1ccc2c(c1)nc1n2CCOC1)c1ccccc1	15µM*	23%	3.2µM*	2.2µM*	0%
CCOc1ccc(NC(=O)c2cnsn2)cc1	6µM*	u	0.56µM*	1.4µM*	-4%
COc1ccc(Cn2c(C(=O)O)c(CNC3CCCCCC3)c3ccc(OC)cc32)cc1	4%	x	x	x	x
CCc1nnc(NS(=O)(=O)c2ccc(N/C=C\C(=O)c3ccc(F)cc3)cc2)s1	19µM*	-1%	-3%	3%	0%
CCN1CCN(Cc2nc3cc(NC(=O)c4ccccc4[N+](=O)[O-])ccc3n2CC)CC1	-5%	x	x	x	x
CCCOc1ccc(C2c3c(-c4ccccc4O)n[nH]c3C(=O)N2Cc2ccncc2)cc1OCC (configuration not stated)	-1%	15%	x	x	x
COc1ccc(-c2csc(Nc3ccc(C)cn3)n2)cc1	-5%	x	-4%	-5%	-2%
S=C(Nc1ccc2cn[nH]c2c1)Nc1ccc2cn[nH]c2c1	x	-8%[9.22 µM]	x	x	-5%[7.66 µM]
O=C(Nc1ccc2nc(-c3ccccc3)[nH]c2c1)c1ccco1	11µM*	16µM*	u	u	-2%
Cc1c(CCC(=O)O)c(=O)oc2cc3occ(-c4ccc(F)cc4)c3cc12	u	u	-3%	-3%	3%
CCc1nn(CC(=O)N(C)Cc2ccccc2)c(=O)c2cc3sccc3n12	-10%	-11%	x	x	x
Cc1ccc(S(=O)(=O)N2CCOCC2)cc1NC(=O)COC(=O)CNC(=O)c1ccc(Oc2ccccc2)cc1	1.9µM*	-14%	-4%	0%	0%
CCCc1cc2c(=O)c(-c3ccc4c(c3)OCCO4)c(C)oc2cc1OS(C)(=O)=O	-7%	-74%	2%	-1%	6%
COc1ccc(OCC(=O)N/N=C(\C)c2ccc(OC)cc2)cc1	24µM*	-8%	1%	-2%	2%
CCCC(=O)Nc1ccc(NC(=O)c2cc3ccccc3o2)c(OC)c1	u	x	2.5µM*	4µM*	x
O=C(NOCc1ccccc1)c1ccc([N+](=O)[O-])cc1	3.8µM*	x	1.3µM*	u	x
FC(F)(F)c1cccc(-c2nc(-c3ccncc3)no2)c1	15µM*	x	u	u	x
COc1ccc(-c2nc(CSCC(=O)NCc3ccccc3Cl)c(C)o2)cc1OC	-15%	-22%	x	x	x
SMILES	FLuc modulator	SMN2 splice up	Rab9 promoter act	NPC1 promoter act	Luc counter
Cc1nc(SCc2ccccc2)n[nH]1	-19%	x	u	22%	x
CCCOc1cccc(C(=O)Nc2cccc(NC(=O)c3ccc(Cl)cc3Cl)c2)c1	u	-11%	x	x	x
COC(=O)c1cc(OC)c(OC)cc1NC(=O)c1ccc2c(c1)CCN2S(C)(=O)=O	-6%	3%	x	x	x
Cc1ccc(C)c(NC(=O)c2ccc3ccccc3n2)c1	0.85µM*	14µM*	2µM*	4µM*	-18%
CN(C(=O)C1CCCO1)c1nnc(-c2ccncc2)s1 (configuration not stated)	0%	8%	1%	-1%	3%
COc1cccc(CNC(=O)CSC2=Nc3ccccc3C3=NC(C(C)C)C(=O)N23)c1 (configuration not stated)	1%	x	x	x	x
Cc1ccc(Cn2ccc(NC(=O)c3nn(C)cc3Cl)n2)cc1	21µM*	15%	u	u	-4%
Cc1[nH]c2ccccc2c1/C=C/c1cc[n+](C)cc1	2%	-26%	-43%	-36%	-3%
O=S(=O)(Nc1ccc2c(c1)OCO2)c1cccs1	-3%	-3%	2%	0%	-4%
CC(=Nc1ccc(C)cc1C)c1sc2ccccc2c1O	0.76µM*	11µM*	3.5µM*	u	-3%
O=C(CCc1nc(-c2cccs2)no1)Nc1ccccc1[N+](=O)[O-]	-4%	x	x	x	x
N/C(=N\OC(=O)c1cccnc1)c1ccccc1Cl	17µM*	-33%	20%	23%	-6%
CCC(=O)Nc1ccc(NC(=S)Nc2ccccc2)cc1	2%	11%	-8%	-1%	0%
CC(C)(C)c1ccc(OCc2ccc(C(=O)NN)o2)cc1	15µM*	x	0.79µM*	0.4µM*	x
O=C(c1cn(-c2ccccc2)nc1-c1cccs1)N1CCN(c2ccccn2)CC1	3.8µM*	-36%	3%	-4%	1%
Cc1cc(NS(=O)(=O)c2ccc(NC(=O)COc3ccc(Cl)cc3Cl)cc2)no1	u	x	-2%	-3%	x
ClC(=C\c1ccccc1)/C=N/N1CCN(c2ccccn2)CC1	u	14µM*	u	3.2µM*	-4%
CCOC(=O)c1c(C)[nH]c(N=Nc2cccc(C)c2)c1C	7.6µM*	7.9µM*	2.8µM*	1.8µM*	-2%
COc1cc(C2C(C(=O)Nc3ccccc3C)=C(C)Nc3nc(SCc4cc(C)ccc4C)nn32)ccc1O (configuration not stated)	-2%	x	x	x	x
COC(=O)CCC(=O)NC(=S)Nc1ccc(S(=O)(=O)Nc2cc(C)on2)cc1	-2%	x	10%	0%	x
COc1cccc(CNC(=O)c2cc3c(=O)oc4ccc(C)cc4c3s2)c1	1%	4%	x	x	x
Cc1ccc(C)c(CSc2nnc3[nH]c(=O)cc(C)n23)c1	-1%	x	x	x	x
CCn1c(CSc2nc3ccccc3n2C)nc2ccccc21	-4%	-17%	-6%	-2%	0%
